In PubChem BioAssay (NCI):
This is part of a sample that, as a whole, favours compounds with a hit. Of some 83,000 tested, about 20% had one in any assay.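 Interpretation: 100, growth as untreated; towards 0, rising growth inhibition; 0, no net growth; 0 to -100, cell death. Compounds scoring below 10 were considered active.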 Values without a mark were called inactive. Calls of active or inactive are those of the source.

Experiments:
Assay in all cases: NCI-60 one-dose screen, 48 h (100 = growth as untreated, 0 = no growth, -100 = all killed)
Settings in all cases: 10 µM unless noted
SR leukemia = tested on: SR leukemia
RPMI-8226 leukemia = tested on: RPMI-8226 leukemia
OVCAR-8 ovarian = tested on: OVCAR-8 ovarian
OVCAR-4 ovarian = tested on: OVCAR-4 ovarian
SK-OV-3 ovarian = tested on: SK-OV-3 ovarian
IGROV1 ovarian = tested on: IGROV1 ovarian
OVCAR-3 ovarian = tested on: OVCAR-3 ovarian
HS 578T breast = tested on: HS 578T breast
NCI/ADR-RES ovarian = tested on: NCI/ADR-RES ovarian
T-47D breast = tested on: T-47D breast
BT-549 breast = tested on: BT-549 breast
MDA-MB-435 melanoma = tested on: MDA-MB-435 melanoma
SW-620 colon = tested on: SW-620 colon
MCF7 breast = tested on: MCF7 breast
HCT-116 colon = tested on: HCT-116 colon
HCC-2998 colon = tested on: HCC-2998 colon
KM12 colon = tested on: KM12 colon
OVCAR-5 ovarian = tested on: OVCAR-5 ovarian

Structure (SMILES)	growth (SR leukemia)	growth (RPMI-8226 leukemia)	growth (OVCAR-8 ovarian)	growth (OVCAR-4 ovarian)	growth (SK-OV-3 ovarian)	growth (IGROV1 ovarian)	growth (OVCAR-3 ovarian)	growth (HS 578T breast)	growth (NCI/ADR-RES ovarian)	growth (T-47D breast)	growth (BT-549 breast)	growth (MDA-MB-435 melanoma)	growth (SW-620 colon)	growth (MCF7 breast)	growth (HCT-116 colon)	growth (HCC-2998 colon)	growth (KM12 colon)	growth (OVCAR-5 ovarian)
CC/C=C\CCC/C=C1/C(=O)C=C[C@@H]1C/C=C\CCCC(=O)O	8.78% (active)	6.36% (active)	9.28% (active)	92.5%	124%	104%	43.6%	45.7%	19%	55.3%	32.3%	5.08% (active)	9.71% (active)	20.2%	-30.2% (active)	68.2%	32%	–
NS(=O)(=O)c1cnccc1Oc1cccc2cccnc12	86%	88.4%	54.1%	118%	77.8%	–	113%	88.7%	107%	–	93.3%	108%	106%	93.4%	97%	95.9%	107%	82.9%
Cc1cc(NCCCCNc2ccnc3cc(Cl)ccc23)nc(Nc2ccc(C(=O)N3CCCCC3)cc2)n1	-29% (active)	-35.8% (active)	7.65% (active)	–	97.2%	29.8%	8.51% (active)	-28.9% (active)	–	-23.5% (active)	92.9%	-84.3% (active)	-70.2% (active)	-49.1% (active)	-48.9% (active)	-37.5% (active)	25.8%	82.7%
O=C(O)c1ccc2c(c1Cl)C(=O)c1ccccc1C2=O	70.7%	104%	118%	81.3%	102%	167%	99.5%	123%	97.5%	101%	116%	78.3%	107%	94%	93.2%	104%	107%	–
COc1cccc(Nc2nccc(Nc3ccc4[nH]ncc4c3)n2)c1	-11.5% (active)	-39.6% (active)	-80.5% (active)	–	15.3%	-24.2% (active)	-61.5% (active)	23.9%	-11.4% (active)	–	-15.9% (active)	-78.4% (active)	-69.3% (active)	-50.6% (active)	-87% (active)	-7.35% (active)	-44.3% (active)	32.9%
CN(C)c1ccc(/C=C/C(=O)c2cccc(Nc3nc(Nc4ccccc4)nc(Nc4ccccc4)n3)c2)cc1	77.4%	53.4%	81.2%	30.7%	93.2%	69%	102%	78.9%	76.4%	81.4%	99.3%	101%	103%	75.1%	83.2%	64.5%	99.8%	–
COc1cc2c(cc1-c1c(C)noc1C)ncc1nc(C3CCC(F)(F)CC3)n(C3CCC(OC(F)F)CC3)c12 (configuration not stated)	33.5%	20%	65.2%	–	17.6%	70.1%	44.6%	61.4%	47.4%	22.5%	79.2%	55.2%	75.1%	26.2%	53.9%	52.1%	51.4%	76.2%
NC(=N\N=C/c1cccc([N+](=O)[O-])c1)/C(N)=N\N=C/c1cccc([N+](=O)[O-])c1	71.3%	70.5%	57.8%	–	61.1%	96.1%	42.9%	-11.6% (active)	80.5%	4.8% (active)	-14.9% (active)	73.2%	38.9%	12.9%	37.4%	102%	54.2%	101%
COc1cccc(-c2nn(-c3ccccc3)cc2-c2ccnc(NCCNC(=O)c3ccccc3)c2)c1	-12.5% (active)	42.3%	43.8%	–	65.3%	79.6%	63.1%	68.5%	46.6%	19.4%	38.4%	65.4%	77.2%	62.5%	44.3%	71.2%	57.3%	–
O=C(COc1ccc(/C=C2\Oc3ccccc3C2=O)cc1)c1ccc(Cl)cc1	90.8%	111%	105%	115%	105%	–	96.6%	112%	110%	98.5%	121%	90.7%	115%	95.3%	88.5%	–	98.5%	97.4%
C=CC(=O)Nc1cccc(Oc2nccc(Nc3nnc(C4CC4)s3)n2)c1	58.3%	56%	91.4%	101%	112%	93.6%	89.5%	–	96.8%	95%	101%	–	93.3%	82%	101%	102%	97.5%	–
COc1ccc(/C=c2\nc3n(-c4ccccc4)c4nc5c6c(sc5c(=N)n4n-3c2=O)CCCC6)cc1	61.5%	80.1%	89.3%	82%	–	61.4%	88.2%	85.6%	83.1%	71.9%	–	89.5%	104%	71.9%	77%	105%	92.5%	104%
COc1ccccc1CNCCCN1C(=O)c2ccc3c4c(ccc(c24)C1=O)C(=O)N(CCCNCCCCN)C3=O	5.25% (active)	-8.59% (active)	-7.98% (active)	–	14.2%	8.53% (active)	-1.35% (active)	-7.25% (active)	42.5%	-14.7% (active)	-75.6% (active)	1.2% (active)	-0.0566% (active)	-45.7% (active)	-8.71% (active)	–	-15.8% (active)	-12.4% (active)
O=Cc1c[nH]c2ccc(-c3csc4ccccc34)cc12	6.86% (active)	27.8%	27.6%	94.2%	49.4%	20.5%	23.8%	40.4%	12.3%	70.7%	38.5%	–	15.6%	40.2%	21.2%	13.4%	2.08% (active)	–
O=C(NCCCNc1cc(-c2cn(-c3ccccc3)nc2-c2cccc(O)c2)ccn1)c1ccccc1	-25.8% (active)	-7.45% (active)	27.5%	38.1%	37.7%	50.8%	45.8%	-6.38% (active)	25.8%	-13.8% (active)	10.3%	-10.5% (active)	-32.4% (active)	23%	24.8%	–	20.2%	–
CCCCCCCCCCN(CCCCCCCCCC)CC(=O)c1ccc2cc(Br)c3ccccc3c2c1	-28.5% (active)	-33.1% (active)	86.9%	–	104%	-79.5% (active)	51.2%	–	64.8%	72.1%	72%	–	-94.2% (active)	99%	-22.8% (active)	–	-13.9% (active)	95.3%
CC/C=C1/C(=O)C=C[C@@H]1C/C=C\CCCC(=O)O	20%	19.9%	66.5%	–	111%	114%	82.2%	69.1%	91.5%	71.8%	76.5%	54.1%	43.5%	19.8%	35.5%	95.1%	63.4%	123%
C=CCn1c(C)nc2cc(Nc3nc(N4CCCC4)nc4ccccc34)ccc21	5.75% (active)	55%	84.1%	91.3%	123%	95.4%	105%	86.8%	83.3%	105%	96.9%	92.4%	75%	61.9%	19.6%	23.3%	70.1%	–
